hcDAF12 agonist: H. contortus DAF-12 activation, primary screen; 370,000 compounds, 1.4% hits; HEK293 hcDAF-12 lit1-tk-luc reporter, luminescence; 0% DMSO, 100% Δ7-dafachronic acid; activation, % at 6.8 µM;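 active = activation above the mean of all tested compounds plus 3 SD, cut at about 5.5% in these data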;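 also: 100% = response to 3 µM Δ7-dafachronic acid high control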
AHR act: activates the human aryl hydrocarbon receptor | AHR-responsive luciferase reporter cells, luminescence | 320,000 compounds, 2.5% hits | activation, % at 5 µM | AID 2796 | P35869; in the data active = activation above about 47%;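 also: 0% = vehicle wells and 100% = reference agonist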
Target sequence (P35869 whole entry, looked up): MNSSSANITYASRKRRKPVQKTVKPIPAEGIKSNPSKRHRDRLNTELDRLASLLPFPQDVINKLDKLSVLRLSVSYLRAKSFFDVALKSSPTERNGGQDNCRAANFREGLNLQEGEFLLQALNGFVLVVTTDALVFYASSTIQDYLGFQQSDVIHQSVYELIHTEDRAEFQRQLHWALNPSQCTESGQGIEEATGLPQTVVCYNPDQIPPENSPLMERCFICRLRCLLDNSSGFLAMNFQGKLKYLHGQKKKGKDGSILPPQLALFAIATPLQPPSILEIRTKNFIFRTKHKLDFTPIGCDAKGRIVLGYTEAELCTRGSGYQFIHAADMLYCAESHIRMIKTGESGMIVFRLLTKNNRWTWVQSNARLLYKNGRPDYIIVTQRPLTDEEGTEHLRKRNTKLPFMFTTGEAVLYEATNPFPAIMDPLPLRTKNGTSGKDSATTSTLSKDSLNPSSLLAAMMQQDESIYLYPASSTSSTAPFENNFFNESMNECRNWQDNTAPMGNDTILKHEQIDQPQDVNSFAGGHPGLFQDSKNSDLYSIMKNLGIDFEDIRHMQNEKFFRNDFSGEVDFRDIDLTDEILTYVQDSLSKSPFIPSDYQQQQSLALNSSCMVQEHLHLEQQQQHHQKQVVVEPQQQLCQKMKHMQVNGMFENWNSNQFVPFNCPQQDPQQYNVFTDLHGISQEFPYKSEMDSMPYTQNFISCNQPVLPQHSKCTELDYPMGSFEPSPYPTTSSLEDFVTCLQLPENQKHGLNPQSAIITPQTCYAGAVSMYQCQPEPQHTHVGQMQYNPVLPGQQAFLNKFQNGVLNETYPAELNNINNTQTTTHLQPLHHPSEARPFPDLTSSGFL
DAX1 inh-1: DAX1 (NR0B1) inhibition, primary screen. HEK293T StAR-luciferase reporter, SF-1/DAX-1 repression relief. inhibition, % at 6.8 µM. 370,000 compounds, 1.1% hits;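 active = inhibition above the mean over all tested compounds plus 3 SD, cut at about 3.6% in these data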;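 also: 0% = DAX-1 cells with DMSO and 100% = cells lacking DAX-1 with DMSO; higher inhibition means more luminescence from relief of DAX-1 repression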
ssDAF12 agonist: activators of S. stercoralis DAF-12 nuclear receptor | HEK293 ssDAF-12/GRIP1 lit1-tk-luc reporter, luminescence; % of 3 µM dafachronic acid response | activation, % at 6.8 µM | 370,000 compounds, 1% hits | AID 652126;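 active = activation above the mean over all tested compounds plus 3 SD, cut at about 0.9% in these data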;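 also: 0% = DMSO-only wells and 100% = 3 µM delta7-dafachronic acid wells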
DAX1 inh-2: inhibitors of human orphan nuclear receptor DAX1 (NR0B1). P51843. HEK293 Gal4-DAX1 luciferase reporter, luminescence. inhibition, % at 6.75 µM. 340,000 compounds, 0.99% hits;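 active = inhibition above the mean over all tested compounds plus 3 SD, cut at about 4.2% in these data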;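 also: 0% = DAX1-transfected cells with DMSO and 100% = empty-vector control cells with DMSO; inhibition shows as a rise in luminescence from relieved DAX1 repression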
hgDAF12 agonist: hgDAF-12 agonism, primary luciferase screen; AID 687014; activation, % at 6.8 µM; HEK293 GAL4-hgDAF12 UAS-luciferase reporter, agonist luminescence; normalized to butyrate control; 370,000 compounds, 1.8% hits;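 active = activation above a cutoff set at the mean of all screened compounds plus 3 SD, cut at about 10% in these data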;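 also: 0% = DMSO wells and 100% = sodium butyrate wells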
An asterisk follows results filed as active; x = no result shown. Most compounds without a hit are left out; they make up all but 5.7% or so of the library.

SMILES	hcDAF12 agonist	AHR act	DAX1 inh-1	ssDAF12 agonist	DAX1 inh-2	hgDAF12 agonist
c1ccc(-n2ncc3c(NCCCN4CCOCC4)ncnc32)cc1	3.5	4.3	1.1	0.0	1.6	8.5
CCOc1ccccc1NC(=O)c1cc2ccccc2oc1=O	1.4	5.2	0.1	-0.7	2.3	0.6
COc1ccc(NC(=O)NCCN2C(=O)C3C4C=CC(C4)C3C2=O)cc1 (configuration not stated)	0.4	2.2	1.8	-0.3	6.0*	8.9
Cc1ccc(-c2cn3cccnc3n2)cc1NC(=O)c1c(-c2ccccc2Cl)noc1C	-2.3	47.6*	-1.6	-1.9	0.1	0.2
C[C@@H](C(=O)N=c1sc2ccccc2n1C)N1C(=O)C2CC=CCC2C1=O (some centres not stated)	1.3	x	0.1	1.0*	-0.9	-1.1
CN(C(=O)CC1C(=O)NCCN1CC(c1ccccc1)c1ccccc1)C(C1CC1)C1CC1 (configuration not stated)	-0.6	7.4	-0.3	-1.7	-0.6	2.9
O=C(/C=C/c1cccs1)Nc1nncs1	0.1	30.3	1.1	-0.7	2.2	9.0
CCNc1nc2c(c(=O)n(C)c(=O)n2C)n1CCCc1ccccc1	-1.9	0.1	-1.2	-2.1	-3.7	-6.4
O=C(CN1CCOc2ccccc21)NCc1ccccc1	5.8*	3.2	-0.5	0.2	0.3	1.0
Cc1ccc(C)c(S(=O)(=O)N2CCN(CC(=O)Nc3sccc3C#N)CC2)c1	-3.8	0.5	-0.4	-1.9	-0.8	1.7
O=C1C(=Cc2cccc(Cl)c2)CCc2ccccc21	0.5	x	0.6	-0.9	x	6.7
O=C(NCC(=O)N(CC1CCCO1)C(C(=O)NC1CCCCC1)c1cccnc1)c1cccs1 (configuration not stated)	-1.7	-0.3	-0.2	-1.5	5.0*	-1.4
C#CCn1cc(Cl)cc(C(=O)Nc2ccccc2)c1=O	-1.3	62.0*	-0.4	-1.1	1.9	-1.0
CCNC(=O)c1ccc(CSc2nc3ccccc3s2)cc1	-0.7	44.2	-0.8	-0.4	1.6	4.4
Cc1cc(C)cc(NC(=O)CSc2nc3nc(C)cc(C)c3c(=O)[nH]2)c1	0.0	5.8	0.7	-1.2	0.2	2.8
COc1ccc(-c2cc(C(=O)N3CCOCC3)no2)cc1	4.7	-2.0	2.8	1.3*	-0.9	10.0
CCC(=O)Nc1cccc(NC(=O)c2cccc([N+](=O)[O-])c2C)c1	-0.2	9.6	-0.3	-1.5	-1.6	-0.5
O=c1cc(-c2ccc(O)cc2)oc2ccc(O)cc12	1.8	1.4	2.1	-0.2	-0.2	12.5*
COc1ccc(-n2cccc2C=O)cc1OC	-0.1	-0.4	0.1	-1.5	1.1	1.8
O=C(CCS(=O)(=O)c1cc2c(cc1Cl)NC(=O)CO2)NCc1ccccc1	1.6	0.9	0.4	-0.8	0.1	-1.1
CC1(C)C/C(=N\O)C(C(O)c2cccc([N+](=O)[O-])c2)C(C)(C)N1 (configuration not stated)	-1.8	-2.3	0.1	-0.3	6.2*	1.2
C=CCNc1nc(Cl)nc(Nc2ccc(OC)cc2)n1	1.7	18.4	1.8	1.3*	0.6	3.7
COC(/C=C/Nc1ccc(C)cc1)=C(C#N)C#N	5.6*	15.2	0.3	0.2	-0.4	-0.5
Cn1c(N)c(-c2nc3cccnc3n2C)sc1=S	0.2	51.2*	-0.2	-1.0	4.2*	-1.1
O=c1[nH]c2ccc(NC(=S)NCCc3ccccc3)cc2[nH]1	-2.9	1.0	-0.5	-0.6	3.5	-0.7
O=C(NCCN1C(=O)C2C3C=CC(C3)C2C1=O)NCc1ccccc1 (configuration not stated)	0.4	0.5	-1.8	-1.6	2.3	-1.7
O=C(NCCc1ccccc1)c1nc2nc(-c3cccs3)cc(C(F)(F)F)n2n1	1.3	77.3*	0.4	-0.6	1.6	2.0
